# Compound activity: PubChem, National Center for Advancing Translational Sciences (NCATS)
# SW480 rerep: inducers of DNA re-replication in SW480 colon cancer cells; 340,000 compounds, 1.8% hits; SW480 DNA re-replication, Hoechst DNA content imaging, 48 h; Potency, µM (highest dose often 46.1 µM), for the others: at the top dose re-replication activation, usual class: activators; AID 624297; also: potency is read from the fitted curve at half-maximal effect; % of control where 0% means no effect; nearly all actives have a fitted effect of over 55% in size
#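 Per well, 250 cells were exposed to pinned compound for 48 hr. Nuclear DNA was visualised with Hoechst (40 min, 37 C) and total object intensity recorded by fluorescence scanning.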
# TDP1 cell noCPT: qHTS for Inhibitors of human tyrosyl-DNA phosphodiesterase 1 (TDP1): qHTS in cells in absence of CPT; DT40 Tdp1-/- hTDP1 cells, no CPT, ATP luminescence, 48 h; Potency, µM (doses to about 46.2 µM), for inactives: top-dose activity change, negative = growth inhibition, most hits filed as inhibitors; 420,000 compounds, 15% hits; AID 686978, 2013; also: potency is read from the fitted curve at half-maximal effect; % is scaled to controls: 0 for no effect and ±100 for the full control effect; nearly all actives have a fitted effect of over 55% in size
#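 Growth of hTDP1-complemented DT40 Tdp1-knockout cells is measured by ATP luminescence after at least 48 hr compound exposure at 37 °C, with DMSO substituting for the 20 nM CPT used in the parallel screen.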
# BCR signal inh: inhibitors of chronic active B-cell receptor signaling. Potency, µM (series often up to 46.1 µM), for inactives: at the highest dose activity change, negative = inhibition, most hits filed as inhibitors. 340,000 compounds, 0.05% hits. AID 493014. ABC-DLBCL IkBa-CBG/CBR reporter, luminescence ratio, 4 h; active = well fitted inhibition curve with a large enough effect in the signal ratio, with a control signal flat, not every such curve was filed as active; inconclusive = small, poorly fitted or top-dose-only effect, or effect the other way, or a change in a side signal; the % refers to the signal ratio;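 also: potency is read from the fitted curve at half-maximal effect; plate controls were basal doxycycline-induced cells for no effect and cells given 10 µM MG132 for full effect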
#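 Concentration-response series (up to 46 uM) were applied to TMD8 dual-reporter cells for 4 h at 37C with doxycycline. Green/red ratio, after filter-overlap correction, defined %Activity; red signal alone was normalised to basal cells and zero luminescence.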
# MCF10A rerep: inducers of DNA re-replication in MCF 10A breast cells. MCF 10A DNA re-replication, Hoechst nuclear intensity, 48 h. Potency, µM (doses to about 46.1 µM), for inactives: at the highest dose activity, positive = re-replication, actives largely listed as activators. AID 624296. 350,000 compounds, 2.9% hits; also: potency is read from the fitted curve at half-maximal effect; % of control where 0% means no effect; nearly all actives have a fitted effect of over 50% in size
# IL-1B inflam inh: inhibitors of inflammasome signaling (IL-1 beta secretion). 360,000 compounds, 4.7% hits. THP-1 LPS/ATP IL-1B secretion, AlphaLISA, 16 h; active compounds read low. AID 743279. activity change, % at 57.5 µM; in the data active = activity change below about -50%; inconclusive = mostly about -30% to -49%; also: % is scaled to controls: 0 for no effect and ±100 for the full control effect
#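 THP-1 cells pretreated 1 hr with compounds (up to 57.5 uM final), then stimulated with LPS (250 ng/mL final) plus ATP (1.25 mM final); secreted IL-1B measured by AlphaLISA after 16 hr, decreased signal indicating inhibition.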
# TDP1 cell CPT: DT40-hTDP1 cell growth loss with CPT | 420,000 compounds, 12% hits | chicken DT40 Tdp1-/-;hTDP1 cells + 20 nM CPT, ATP luminescence, 48 h | Potency, µM (series often up to 46.2 µM), without a hit: at the highest dose activity change, negative = growth inhibition, hits mostly inhibitors; also: potency is read from the fitted curve at half-maximal effect; % is scaled to controls: 0 for no effect and ±100 for the full control effect; nearly all actives have a fitted effect of over 55% in size
#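 Chicken DT40 Tdp1-/- cells complemented with human TDP1, 400 cells/well, exposed to compounds plus 20 nM camptothecin for at least 48 h at 37 C; viability read as ATP content by CellTiter-Glo luminescence.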
# Starred values were filed as active, the others as inactive; ? = inconclusive; . = not tested or not shown; ! = not active in a repeat; [ ] = another dose, or the depositor's remark. This is a sample that favours compounds with a hit; in the whole collection about 19% have one here. Unless noted, calls follow the shape of the dose curve; as a rule, active = well fitted curve in the direction sought with a large enough effect; inconclusive = small, poorly fitted or top-dose-only effect, or another doubt; inactive = no such curve, though single readings can be large; an effect the other way counts as inactive or inconclusive.
SMILES,SW480 rerep,TDP1 cell noCPT,BCR signal inh,MCF10A rerep,IL-1B inflam inh,TDP1 cell CPT
CCC(c1nnnn1Cc1ccccc1)N1CCN(C/C=C/c2ccccc2)CC1 (centres undefined),.,15µM*,.,.,-8,?
CCOC(=O)c1[nH]c(C)c(C(=O)Nc2ccccc2C)c1C,?,1.5µM*,?,3.7µM*,-5,1.6µM*
O=C(COC(=O)c1cccc(C(=O)OCC(=O)c2ccc(Br)cc2)n1)c1ccc(Br)cc1,1%,?,?,-1%,-8,16µM*
Cc1c(C(=O)N2CCCCC2c2cccnc2)sc2ncnc(NCc3cccs3)c12 (centres undefined),.,?,.,.,.,-3%
CCN(CC)C(=O)c1sc(N)c(C(=O)OC(C)C)c1C,-3%,-13%,?,2%,22,-22%
Cc1cnc(CNc2ccnc(-c3ccccc3CN(C)C)n2)cn1,.,-2%,.,.,.,1%
CC1(C)CC(N2CCCC2)=CC(=[N+]2CCCCC2)C1,3%,0.26µM*,-2%,?,-5,0.41µM*
COc1cc(NC(=O)c2ccccc2)c(OC)cc1NC(=O)CSc1[nH]c(=O)cc(C)c1C#N,?,2.3µM*,2%,?,35,3.7µM*
COc1ccc(/C=N/NC(=O)c2sc3nc(C)cc(C)c3c2N)cc1,?,?,4%,5.8µM*,-26,-23%
COc1ccc(CNC(=O)N2CCN(c3ccc(F)cc3)CC2)cc1Cl,-5%,9.2µM*,?,?,-26,?
CCN(C(=O)CSc1n[nH]c(-c2ccc(OC)cc2)n1)c1c(N)n(Cc2ccccc2)c(=O)[nH]c1=O,2%,3%,.,-1%,36,4%
Cc1ccc(S(=O)(=O)N2CCN(C(=O)COC(=O)/C=C/c3ccc(OC(F)F)cc3)CC2)cc1,4%,21µM*,.,25%,-11,?
CCOC(=O)c1nc(C)nc(Sc2n[nH]c(-c3cc(C(F)(F)F)cc(C(F)(F)F)c3)n2)c1C,-20%,?,-4%,16µM*,-2,?
COc1cc([C@H]2OC[C@H]3[C@@H]2CO[C@@H]3c2ccc(O[C@H]3O[C@H](CO)[C@@H](O)[C@H](O)[C@H]3O)c(OC)c2)ccc1O[C@@H]1O[C@H](CO)[C@@H](O)[C@H](O)[C@H]1O,-45%[9.22 µM],4%,?,?,0,1%
Cc1ccccc1Cn1nc(C)c(NC(=O)c2cc(-c3ccco3)on2)c1C,5%,?,0%,3%,11,-30%
COCC(=O)Nc1cc(C)cn(Cc2ccccc2Cl)c1=O,-3%,1%,3%,?,3,13%
OC[C@@H]1CN(CCN2CCOCC2)C[C@H](n2cnc3c(Nc4ccccc4)ncnc32)O1,.,-8%,.,.,16,-3%
CCOc1cc(C)c(S(=O)(=O)Nc2ccc3cn[nH]c3c2)cc1C,-1%,10µM*,?,-2%,-70*,18µM*
CCN(CC)C(=O)c1sc(NC(=O)C(Sc2ccccc2)c2ccccc2)c(C(=O)OC(C)C)c1C (centres undefined),8%,16µM*,-4%,1%,-18,?
O=C(Nc1nc2ccc(S(=O)(=O)N3CCCCC3)cc2s1)c1cccnc1,?,?,?,?,44,-13%
COc1ccc(Cn2c(SCC(=O)NCc3ccc(Cl)cc3)nc3ccsc3c2=O)cc1,.,-22%,.,.,.,?
Cc1cccc(N2CCN(C(=O)c3cnn(-c4ccccc4)c3C3CCN(C(=O)OC(C)(C)C)CC3)CC2)c1C,.,16µM*,.,.,.,?
COc1ccc(Cl)cc1-n1nnc(-c2nc(-c3ccc4c(c3)OCO4)no2)c1C,.,-8%,.,.,.,1%
CCOc1ccc(C(=O)N(CN2CCCC2=O)c2ccc(C)cc2)cc1,-2%,23µM*,-5%,1%,9,8.2µM*
COc1ccc(-c2csc(C(C)(NC(C)=O)c3ccccc3)n2)cn1 (centres undefined),.,?,.,.,-4,?
SMILES,SW480 rerep,TDP1 cell noCPT,BCR signal inh,MCF10A rerep,IL-1B inflam inh,TDP1 cell CPT
COc1ccc(NC(=O)COC(=O)C2CC2)cc1S(=O)(=O)N1CCCCC1,-1%,9%,0%,0%,?,-3%
CC[C@@]12C(=O)N(c3ccc(C)cc3)C(=O)N1[C@H](c1ccc(Br)cc1)[C@@H]1C(=O)N(C(C)(C)C)C(=O)[C@@H]12,13%,?,8%,-8%,?,7.3µM*
Cc1cc(NC(=O)CCC(=O)N(CC(=O)NC2CCCC2)c2cccc(F)c2)no1,-3%,-12%,-14%,-20%,12,-7%
O=C(COc1ccccc1Cl)Nc1nc(-c2ccncc2)cs1,-7%,16µM*,-6%,15%,-2,15µM*
CCc1cccc(C)c1Nc1c(-c2ccccc2)nc2sccn12,.,18µM*,.,.,.,?
COc1ccc([N+](=O)[O-])cc1NC(=O)Cc1ccc(C)cc1,-2%,-18%,-7%,6%,-8,-12%
CCc1ccc(CN(C)Cc2nc(-c3cccc(Cl)c3)no2)nc1,30%,?,?,13%,21,-33%
O=C1c2ccccc2-c2c1cccc2C(=O)N1CCCCCC1,23µM*,-7%,0%,-2%,9,0%
CCC(C)Sc1ccc([C@@H]2[C@H]3C(=O)N(CC)C(=O)[C@H]3[C@]3(C(=O)OC)CCCN23)cc1OC (some centres undefined),0%,23µM*,-7%,5%,-6,23µM*
Oc1ccc(N=Cc2ccc(OCc3ccccc3)cc2)cc1,?,21µM*,10%,?,24,21µM*
CC(C)(C)C1CCC(C(=O)Nc2ccc(N3CCOCC3)cc2N2CCOCC2)CC1 (centres undefined),-4%,?,1%,0%,-21,?
NC(Cc1ccccc1)c1csc(Nc2ccc(C(=O)c3ccccc3)cc2)n1 (centres undefined),.,8.2µM*,.,.,-69*,15µM*
Cc1ccc(NC(=O)[C@H](Cc2ccccc2)N2Cc3ccccc3C2=O)cc1,.,-23%,.,.,.,6%
OC(c1ccc(F)c(F)c1)c1nc(-c2ccc3ccccc3c2)cs1 (centres undefined),.,?,.,.,-11,?
